Several values for one entry are separate records, joined by “and”; a condition that tells them apart may be missing. Equal values may be shown once. This is part of a sample that, as a whole, favours compounds with a hit. Of some 83,000 tested, about 20% had one in any assay.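 Cells were grown in 96-well plates and exposed to the test compound at a single concentration for 48 hours; results are reported as percent growth, with values below 10 considered active.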 Activity calls are given as the source filed them.

Data on 40 molecules can be found in PubChem BioAssay (NCI).

This assay has as its system MDA-MB-468 breast. Briefly: NCI-60 one-dose screen, 48 h (100 = growth as untreated, 0 = no growth, -100 = all killed). The conditions noted are these: 10 µM unless noted.
Take `CC1(C)Oc2cc3oc(=O)ccc3cc2C[C@@H]1OCCOS(=O)(=O)c1ccc(C#N)cc1`: the growth is 90.6% (inactive). The same measure for `Cc1cc2cc3cc(C)c(N)cc3[n+](C)c2cc1N`: -28.8% (active); for `CCCCn1cnc2c(Sc3c([N+](=O)[O-])ncn3C)nc(N)nc21`: 96.9% (inactive); for `COc1cccc(-c2cnco2)c1OCc1c(C)c(COc2c(OC)cccc2-c2cnco2)c(C)c(COc2c(OC)cccc2-c2cnco2)c1C`: 59% (inactive). For `Cc1cc(N/N=C/c2nc(-c3ccc(Cl)cc3)oc2C)c2cc(Br)ccc2n1`, the growth is -36.6% (active). For `CC(C)(C)c1cc(C(C)(C)c2ccccc2)cc(Cc2cc(C(C)(C)c3ccccc3)cc(C(C)(C)C)c2O)c1O`, the growth was 95.2% (inactive). For the molecule `Cc1cc(C)c(-c2cc(O)c(-c3c(C)cc(C)cc3C)cc2O)c(C)c1`, the growth is 4.15% (active). Take `COC(=O)c1ccc2cc(OC)c(OC)cc2c1`: the growth is 98.6% (inactive). Turning to `CC1(C)CC[C@]2(C(=O)O)CC[C@]3(C)C(=CC[C@@H]4[C@@]5(C)Cc6c([nH]c7ccccc67)C(C)(C)[C@@H]5CC[C@]43C)[C@@H]2C1`, the growth is 53.4% (inactive). As to `CC(=O)OCCCCN1C=C/C(=C\C(=O)n2ccc3ccccc32)c2ccccc21`, the growth is 98.4% (inactive). On to `c1ccc(-c2n(Cc3ccc4ccccc4c3)cc[n+]2Cc2ccc3ccccc3c2)cc1`, for which the growth is -65.5% (active). The same measure for `CCn1c(-c2nonc2N)nc2c(C#CC(C)(C)O)ncc(OC[C@H]3CCCNC3)c21`: 31.5% (inactive). Regarding `Cc1cc(N=Nc2ccc(C)c(N=Nc3cc(C)c(N)cc3N)c2)c(N)cc1N`, the growth was 96.7% (inactive) and 60.3% (inactive).

In the case of `COC1/C=C/OC2(C)Oc3c(C)c(O)c4c(O)c(c(/C=N/Nc5ccc([N+](=O)[O-])cc5[N+](=O)[O-])c(O)c4c3C2=O)NC(=O)C(C)=C/C=C/C(C)C(O)C(C)C(O)C(C)C(OC(C)=O)C1C` (stereo not given), the growth is -54.5% (active).

Regarding `C#CCOc1ccc2nc(CCl)c(Cl)c(Nc3cccc(C(F)(F)F)c3)c2c1`, the growth is 10.3% (inactive). The same measure for `CCOC(=O)c1ccc(N2C(=O)C(Cl)(c3ccccc3)C2c2ccco2)cc1` (stereo not given): 65.9% (inactive); for `CC(C)(C)[Si](C)(C)OC1[C@@H](CNC(=O)NC(=O)NC(N)=O)O[C@@H](n2cnc3c(NC(=O)Nc4ccccc4)ncnc32)[C@H]1O[Si](C)(C)C(C)(C)C` (stereo not given in full): 99.1% (inactive); for `CCNc1cc(-c2cccc(OC(F)(F)F)c2)nc2ccc(N3CCCC3)cc12`: -34.9% (active). Take `Cc1ccc(-c2csc(NC(=O)N3CCN(c4cc5c(cc4F)c(=O)c(C(=O)O)cn5C4CC4)CC3)n2)cc1`: the growth was -5.11% (active). On to `O=C(CCc1nnc2sc(OCc3ccccc3)nn12)c1nc2ccc([N+](=O)[O-])cc2[nH]1`, for which the growth was 109% (inactive). Take `O=C1CCC(N2C(=O)c3cccc(NCCCCCCOc4ccc(Nc5nccc(Nc6ccccc6)n5)cc4)c3C2=O)C(=O)N1` (stereo not given): the growth was 49.3% (inactive). Take `COC(=O)N[C@H]1CCc2c(Cl)c(OC)c(OC)c(OC)c2-c2ccc(SC)c(=O)cc21`: the growth is -18.8% (active). As to `CCOC(=O)C1=C(C)NC(=O)NC1c1ccc(OCC(=O)N/N=C/c2ccc(Cl)cc2)cc1` (stereo not given), the growth is 96.5% (inactive). The figure for `O=C(Nc1ccc(N2CCNCC2)cc1)c1[nH]ncc1Nc1ncnc2sc3c(c12)CCC3` is -83.5% (active).

Take `Cn1ncc2cc3c(Nc4ccc(Cl)cc4)cccc3nc21`: the growth is 79% (inactive). With `COc1cc(CNS(=O)(=O)c2ccc(C)cc2)ccc1OCc1cn(-c2ccc(Br)cc2)nn1`, the growth was 95.5% (inactive).

Consider `COc1cc(C=O)ccc1OC1OC(COC(C)=O)C(OC(C)=O)C(OC(C)=O)C1OC(C)=O` (stereo not given), for which the growth is 100% (inactive). Turning to `Cc1ccc(-c2nc(N3CCN(CC(=O)Nc4ccc(Cl)c(C(F)(F)F)c4)CC3)c3ccccc3n2)cc1`, the growth is 93.9% (inactive). For the molecule `CCOC(=O)c1cc2c(n1C)-c1nc(NC(C)=O)sc1CCC2`, the growth is 79.8% (inactive). Consider `Cn1cc(-c2nc(-c3c[nH]c4ccccc34)cs2)c2cccnc21`, for which the growth was -12.5% (active). The same measure for `C=C1CC[C@@H](C(=O)OC)Cc2nc(C)ccc21`: 106% (inactive); for `COc1ccc(-c2ccc(-c3ccc(C(=N)N)cn3)o2)cc1Cl`: -9.43% (active); for `COc1ccc(-c2nn(-c3cccc(NC(=O)c4cccc(C(F)(F)F)c4)c3)cc2-c2ccncc2)cc1Cl`: 31.4% (inactive). For `C=C1C(=O)O[C@H]2[C@H]1CC/C(Cn1cc(-c3ccc(F)cc3)nn1)=C\CC[C@@]1(C)O[C@@H]21`, the growth is -53.1% (active). On to `COc1ccc(-c2nn(C(=O)c3cc(OC)c(OC)c(OC)c3)c3cc(N)ccc23)cc1`, for which the growth was -1.08% (active).

`O=C(O)CCCC(=O)O`: the growth is 94.9% (inactive). The figure for `c1ccc(CSc2ncccc2-c2nnc(SCCN3CCOCC3)o2)cc1` is 98.3% (inactive); for `CC(C)(C)CC(C)(C)Nc1c(-c2ccc(-c3ccccc3)cc2)nc2cnccn12` it is 109% (inactive); for `Nc1cc(O)cc(O)c1` it is 107% (inactive).

As for `COc1ccc(NC(=O)/C=C/c2ccc(Cl)c(Cl)c2)cn1`, the growth was 69.5% (inactive).
